These results are taken from a collection of fitness landscapes (doi:10.1126/science.1257360).

Sequences and labels used below:
B1: PhoQ; a variant is named by its letters at X, in order, P23837 (parent)
chain: MKKLLRLFFPLSLRVRFLLATAAVVLVLSLAYGMVALIGYSVSFDKTTFRLLRGESNLFYTLAKWENNKLHVELPENIDKQSPTMTLIYDENGQLLWAQRDVPWLMKMIQPDWLKSNGFHEIEADVNDTSLLLSGDHSIQQQLQEVREDDDDAEMTHSVAVNVYPATSRMPKLTIVVVDTIPVELKSSYMVWSWFIYVLSANLLLVIPLLWVAAWWSLRPIEALAKEVRELEEHNRELLNPATTRELTSLVRNLNRLLKSERERYDKYRTTLTDLTHSLKTPLXXLQXXLRSLRSEKMSVSDAEPVMLEQISRISQQIGYYLHRASMRGGTLLSRELHPVAPLLDNLTSALNKVYQRKGVNISLDISPEISFVGEQNDFVEVMGNVLDNACKYCLEFVEISARQTDEHLYIVVEDDGPGIPLSKREVIFDRGQRVDTLRPGQGVGLAVAREITEQYEGKIVAGESMLGGARMEVIFGRQHSAPKDE

Over roughly 140,000 sequences, “enrichment ratio after two sorts for PhoP signalling” has its median near 0; the highest 2% begin near 11. Many of the other results were omitted from the sample, so the highest values are more common in it than they were.

In the assay the parent is B1. Nature of the assay: enrichment ratio after two sorts for PhoP signalling (ratio (wild type AVST 3.29)); higher = more functional. Conditions: with PhoP (E. coli).
Take FAIR: the enrichment ratio was ≤ 0.25.
With IVHI the figure was ≤ 0.25; with MQLF, 2.66.
The result for IWYQ reads ≤ 0.25; that for ATSW, 1.32; that for HLTG, 1.04.
With QCLG the figure was 2.4.
For PTLG, the enrichment ratio is ≤ 0.25.
For SALG, the enrichment ratio came out at 15.9.
With SCLG the figure was 12.6.
With GCLG the figure was 14.9; with SPLG, ≤ 0.25.
The result for SWLG reads ≤ 0.25; that for KCLG, ≤ 0.25; that for NALG, 0.397.
As to PWLG, the enrichment ratio was ≤ 0.25.
With STLG the figure was 14.5; with KALG, ≤ 0.25; with WEVH, ≤ 0.25.
Regarding HANP, the enrichment ratio was ≤ 0.25.
Turning to NMEQ, the enrichment ratio was ≤ 0.25.
For ILFS, the enrichment ratio was ≤ 0.25.
With QRWI, the enrichment ratio was ≤ 0.25.
With ISPF the figure was ≤ 0.25; with CVQT, ≤ 0.25.
The result for SYLG reads 9.61.
With TGLG the figure was 10.1; with SGLG, 15.5; with FQLG, 16.7.
Consider WQLG, for which the enrichment ratio was ≤ 0.25.
With FDLG the figure was ≤ 0.25.
The result for DPLG reads ≤ 0.25; that for KQLG, ≤ 0.25; that for EQLG, ≤ 0.25.
With NGLG the figure was ≤ 0.25.
As for SQLG, the enrichment ratio is 19.1.
In the case of TQLG, the enrichment ratio turned out to be 16.7.
The result for GAQK reads ≤ 0.25; that for NGQA, ≤ 0.25.
With VMKG the figure was ≤ 0.25.
With ILNQ, the enrichment ratio was ≤ 0.25.
Take DMSW: the enrichment ratio was ≤ 0.25.
With TCQW the figure was ≤ 0.25; with LQMI, ≤ 0.25.
The result for MMFL reads ≤ 0.25; that for HDFE, ≤ 0.25.
The result for WLYA reads ≤ 0.25.
For the variant MQWG, the enrichment ratio was 4.64.
The result for MQLA reads ≤ 0.25; that for MQLG, 22.
Turning to SFLG, the enrichment ratio came to 10.9.
The result for KYLG reads ≤ 0.25; that for SELG, 25.3.
With LEAH the figure was 0.895; with TEQC, 9.21; with FELK, ≤ 0.25.
As to FTPI, the enrichment ratio is ≤ 0.25.
On to MFEY, for which the enrichment ratio is ≤ 0.25.
With WMWW the figure was ≤ 0.25.
KQSG: the enrichment ratio was ≤ 0.25.
With PFSG the figure was ≤ 0.25.
The result for GGSG reads ≤ 0.25; that for TSSG, 14.4; that for NSSG, ≤ 0.25.
With TFSG, the enrichment ratio came out at 13.9.
The result for TGSG reads 16.4; that for KSSG, ≤ 0.25.
With YTSG the figure was ≤ 0.25; with HFSG, ≤ 0.25.
For the variant PGSG, the enrichment ratio was ≤ 0.25.
With TTSG, the enrichment ratio amounted to 19.5.
As for MWFY, the enrichment ratio is ≤ 0.25.
The result for SQPK reads ≤ 0.25; that for VRWV, ≤ 0.25; that for SYQC, ≤ 0.25.
RTQR: the enrichment ratio is ≤ 0.25.
With GNSG the figure was 13.2; with GISG, 8.5; with HCSG, ≤ 0.25.
For the variant SPSG, the enrichment ratio was ≤ 0.25.
The result for GVSG reads 7.26; that for TVSG, 20.3.
With WDLS the figure was ≤ 0.25.
Consider DAKY, for which the enrichment ratio was ≤ 0.25.
On to NIQR, for which the enrichment ratio is ≤ 0.25.
With AFTG, the enrichment ratio was determined as 5.35.
AQLG: the enrichment ratio was determined as 18.8.
The result for AFLG reads 15.7; that for SHLG, 10.8.
In the case of APLG, the enrichment ratio is ≤ 0.25.
With ADLG the figure was 3.46; with NHLG, ≤ 0.25.
THLG: the enrichment ratio worked out at 14.4.
The result for AHLG reads 6.95; that for AILG, 15.7.
The result for KKLG reads ≤ 0.25; that for AFFG, ≤ 0.25.
The result for MEPF reads ≤ 0.25.
In the case of WCFV, the enrichment ratio was ≤ 0.25.
With GSFI the figure was ≤ 0.25; with RMTQ, ≤ 0.25.
With YEWD the figure was ≤ 0.25; with LWMC, ≤ 0.25.
With QNWS the figure was 8.87.
Regarding PPKF, the enrichment ratio was ≤ 0.25.
With WPCT the figure was ≤ 0.25.
The result for SLTH reads 5.18.
With NKDQ the figure was ≤ 0.25; with FHGD, ≤ 0.25; with NMLG, ≤ 0.25.
With ATLG, the enrichment ratio came to 12.3.
In the case of TMLG, the enrichment ratio was 11.6.
With TTLG, the enrichment ratio is 10.6.
With ASLG the figure was 18.2; with FSLG, 8.53; with DMLG, ≤ 0.25.
With YTLG the figure was 6.93; with VRLG, ≤ 0.25.
With RQGG the figure was ≤ 0.25; with RQFP, ≤ 0.25; with PNPW, ≤ 0.25.
For RIWK, the enrichment ratio is ≤ 0.25.
On to NTQW, for which the enrichment ratio is ≤ 0.25.
For QDPH, the enrichment ratio is ≤ 0.25.
The result for RWEP reads ≤ 0.25; that for VLTN, ≤ 0.25.
In the case of VHTN, the enrichment ratio was ≤ 0.25.
Regarding WITN, the enrichment ratio is ≤ 0.25.
KYTN: the enrichment ratio was ≤ 0.25.
The result for NMTN reads ≤ 0.25.
With GHTN the figure was 12.9; with DMTN, ≤ 0.25; with SQTN, 8.46.
With AMTN the figure was 27.1; with TMTN, 13.4.
As to STTN, the enrichment ratio is 19.3.
The result for THTN reads 4.21; that for YVCF, 0.805.
With PGGT the figure was ≤ 0.25; with RGRC, ≤ 0.25.
The result for FMKW reads ≤ 0.25.
In the case of TWYE, the enrichment ratio is ≤ 0.25.
The result for YSAH reads ≤ 0.25; that for HNNM, ≤ 0.25.
With QGTS the figure was ≤ 0.25; with DETN, ≤ 0.25.
With VCTN the figure was ≤ 0.25; with YTTN, ≤ 0.25.
With SVTN, the enrichment ratio was 16.4.
The result for GTTN reads ≤ 0.25; that for TETN, 24.4.
With KCTN the figure was ≤ 0.25.
With KFTN the figure was ≤ 0.25.
